Shiga toxin inh = A qHTS for Small Molecule Inhibitors of Shiga Toxin. Vero cells, Shiga toxin protein synthesis inhibition reporter. inhibition, % at 38.7 µM. 290,000 compounds, 9.2% hits. AID 2315, 2010; in the data active = inhibition mostly above about 28%, no sharp cut-off; inactive = mostly below about 43%; note: 0% is about no effect
Tb PYK inh = qHTS of Trypanosoma Brucei Inhibitors; pyruvate kinase (Trypanosoma brucei), Q57TT1; TbPYK enzyme, Kinase-Glo Plus ATP luminescence, 45 min; Potency, µM (highest dose often 76.8 µM), for the others: at the highest dose activity, negative = inhibition, hits mostly inhibitors; 410,000 compounds, 0.12% hits; AID 624173, 2012; note: potency is the fitted concentration of half-maximal effect; % is set by controls: 0 for no effect and ±100 for the full control effect; nearly all actives have a fitted effect of over 50% in size
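ADP (130 uM final) triggers the TbPYK reaction after compound addition; incubation is 45 min at room temperature. Kinase-Glo Plus is then added and luminescence imaged. Normalized data are fitted to concentration-effect curves.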
FBPA Giardia inh = qHTS Assay for Inhibitors of Fructose-1,6-bisphosphate Aldolase from Giardia Lamblia | A8B2U2 | purified Giardia FBPA | 290,000 compounds, 0.71% hits | AID 2451, 2010 | Potency, µM (series often up to 59.6 µM), without a hit: top-dose activity, negative = inhibition, actives largely listed as inhibitors; note: potency is the fitted concentration of half-maximal effect; % is set by controls: 0 for no effect and ±100 for the full control effect; nearly all actives have a fitted effect of over 55% in size
Target sequence (A8B2U2 whole entry, looked up): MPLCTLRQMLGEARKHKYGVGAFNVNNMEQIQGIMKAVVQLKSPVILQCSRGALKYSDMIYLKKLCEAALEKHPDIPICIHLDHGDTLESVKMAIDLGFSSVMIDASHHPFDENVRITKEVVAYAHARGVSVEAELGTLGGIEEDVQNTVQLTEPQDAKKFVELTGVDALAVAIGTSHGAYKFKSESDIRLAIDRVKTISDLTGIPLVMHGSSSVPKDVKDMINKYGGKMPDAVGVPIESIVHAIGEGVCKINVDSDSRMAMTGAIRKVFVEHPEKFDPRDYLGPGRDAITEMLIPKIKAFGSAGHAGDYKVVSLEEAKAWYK
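Giardia FBPA (40 nM reagent) was preincubated 10 min at RT with compound (up to 57.5 uM final), then substrate plus GAPDH/TPI/NAD/arsenate coupling system with diaphorase/resazurin was added; resorufin fluorescence (525/598 nm) was read after 20 min.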
CHX counter = Cycloheximide Counterscreen for Small Molecule Inhibitors of Shiga Toxin; cell reporter, cycloheximide protein synthesis inhibition counterscreen; max response, %; 300,000 compounds, 12% hits; in the data active = max response mostly above about 13%, no sharp cut-off; inactive = mostly below about 14%; note: read at 38.3 µM for the half of the compounds with a filed dose; 0% is about no effect
LmPK inhibitor = qHTS Assay for Inhibitors of Leishmania Mexicana Pyruvate Kinase (LmPK) | 290,000 compounds, 0.37% hits | purified LmPK, Kinase-Glo ATP luminescence, 1 h | Q27686 | Potency, µM (series often up to 57.5 µM), for the others: top-dose activity change, negative = inhibition, most hits filed as inhibitors; note: potency is the fitted concentration of half-maximal effect; % is set by controls: 0 for no effect and ±100 for the full control effect
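Purified LmPK (0.1 nM) with 0.5 mM PEP and 0.1 mM ADP in imidazole buffer pH 7.2 with MgCl2/KCl, 1 h at room temperature. ATP formed was read by luciferase luminescence and normalized to no-enzyme and uninhibited controls.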
Sm TGR block = qHTS Assay for the Inhibitors of Schistosoma Mansoni Peroxiredoxins; Schistosoma mansoni thioredoxin glutathione reductase (TGR), Q962Y6; purified TGR, DTNB reduction, TNB absorbance 405 nm; Potency, µM (titrated, usually from 114 µM), without a hit: at the highest dose activity change, negative = inhibition, hits mostly inhibitors; 360,000 compounds, 3% hits; AID 485364, 2010; note: potency is the fitted concentration of half-maximal effect; % is set by controls: 0 for no effect and ±100 for the full control effect; nearly all actives have a fitted effect of over 60% in size
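First, TGR (20 nM dispensed) and NADPH were mixed with compound. Second, a 15 min room-temperature incubation followed. Third, further NADPH and then DTNB were added to start the reaction. Finally, TNB absorbance was monitored kinetically.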
* = called active by the depositor; ? = inconclusive; . = not tested or not shown; + = active, no number; [ ] = dose if it differs, or a comment. The entries come from a sample that favours hits as a whole. Unless noted, calls come from the whole dose curve; as a rule, active = well fitted curve in the direction sought with a large enough effect; inconclusive = small, poorly fitted or top-dose-only effect, or another doubt; inactive = no such curve, though single readings can be large; an effect the other way counts as inactive or inconclusive.

SMILES | Shiga toxin inh | Tb PYK inh | FBPA Giardia inh | CHX counter | LmPK inhibitor | Sm TGR block
COc1ccc(/C=C/C(=O)NC(=S)N2CCSCC2)cc1 | 49 | -3% | -10% | 37* | -9% | 0%
O=C(NCCN1CCOCC1)C(=O)NCC1OCCN1S(=O)(=O)c1ccc(Br)cc1 (stereo not drawn) | -10 | 2% | -7% | 1 | -4% | -8%
CCOC(=O)c1cc(-c2ccccc2)n[nH]1 | 47* | -21% | 1% | 19* | 0% | 12%
CCN(c1ccccc1)S(=O)(=O)c1nnc(NC(=O)COc2cccc(C)c2)s1 | . | 3% | . | . | . | 26%
S=C1NC(c2ccccc2)=NCN1c1ccccc1 | 129 | 4% | 2% | 30* | 1% | 0%
OCCn1c(-c2ccc(F)cc2)csc1=Nc1ccccc1 | 71* | -22% | 9% | 22* | 6% | -12%
Cc1ccc(-c2ccc(C(=O)O)c(C)n2)cc1 | -5 | 0% | 7% | -3 | -12% | 9%
CCN(CC(=O)Nc1c(F)cccc1F)C(=O)c1ccc(N2C(=O)c3ccccc3C2=O)cc1 | . | 4% | . | . | . | 3%
C/C(=C(\CCO)SSCC1CCCO1)N(C=O)Cc1cnc(C)nc1N (stereo not drawn) | . | 5% | . | . | . | .
CN(Cc1nc(-c2ccccc2)no1)C1CCOCC1 | 59 | 5% | 7% | 46* | -13% | ?
COC(=O)c1ccccc1NC(=O)COc1ccccc1[N+](=O)[O-] | 9 | 5% | -17% | 4 | 2% | -10%
COc1cccc(NC(=O)N2CCN(c3cccc(C)c3)C(C)C2)c1 (stereo not drawn) | 50* | 4% | -4% | 34* | 4% | 3%
O=C(CCCc1ccccc1)N1CCN(C2CCCCC2)CC1 | . | -2% | 12% | 29* | -4% | 9%
CCN(Cc1ccccc1)S(=O)(=O)c1ccccc1Br | . | 4% | . | . | . | .
COc1cccc(NC(=O)C2CCN(C(=O)[C@@H]3Cc4ccccc4CN3)CC2)c1 | 12 | 0% | . | 38* | 5% | -4%
CSc1ccccc1OCc1cc(C(=O)N(Cc2nccn2C)C(C)C)no1 | 37 | 4% | . | 29* | -3% | -1%
Nc1nc(=O)n(C2OC(CO)C(O)C2O)cc1Cl (stereo not drawn) | . | . | 2% | . | . | .
Cc1ccc(NC(=O)CC(O)(C(F)(F)F)C(F)(F)F)c(Br)c1 | 16 | -1% | 0% | 8 | 1% | -2%
Cc1cccc(C)c1OCc1cc(C(=O)N2CCN3CCCC3C2)no1 (stereo not drawn) | 44* | 3% | . | 19* | -7% | -1%
COc1cc(NC(=O)Cc2c(C(=O)O)c(C)cn2C)cc(OC)c1 | . | 0% | . | . | . | -7%
COc1ccc2[nH]cc(CCN=C(NC(=O)c3ccccc3F)Nc3nc(C)cc(C)n3)c2c1 | . | -11% | . | . | . | 7%
Cc1cccc(C)c1N1CCN(C(=O)Nc2ccc3c(c2)OCCO3)CC1 | 56* | -12% | -4% | 45* | 12% | -2%
CCOC(=O)c1cn(CC)c2c(ccc3ccccc32)c1=O | 42* | -3% | 9% | 35* | 3% | 3%
O=C1C2CC=CCC2C(=O)N1Cc1ccccc1 (stereo not drawn) | 4 | -1% | 7% | -3 | 4% | -18%
Cc1ccc(NC(=O)C(=O)NCC(c2cccnc2)N2CCN(Cc3ccccc3)CC2)cc1 (stereo not drawn) | . | -5% | . | . | . | 3%
SMILES | Shiga toxin inh | Tb PYK inh | FBPA Giardia inh | CHX counter | LmPK inhibitor | Sm TGR block
CCOC(=O)c1c(C)[nH]c(N=Nc2ccccc2C)c1C | 81* | 4% | -6% | 38* | 7% | -2%
Cc1nc(SCC(=O)Nc2nc3ccccc3s2)n[nH]1 | 69* | 0% | . | 54* | -2% | 7%
COc1ccc(-c2noc(CCC(=O)Nc3ccc(C)c(C)c3)n2)cc1 | 34 | 1% | 1% | 15* | 0% | -18%
Cc1cccc(CCNc2nc3ccc(C)cc3n3cnnc23)c1 | 74* | 5% | 7% | 30* | 1% | -34%
Cc1nc2sc3c(c2c2nnc(SCC(=O)NCc4ccco4)n12)CCCC3 | + | 3% | 0% | 28* | 0% | ?
CCCCC[C@H](O)/C=C/[C@H]1C=CC(=O)[C@@H]1C/C=C\CCCC(=O)O | -5 | . | 10% | -2 | 8% | 40µM*
Cc1ccc(S(=O)(=O)c2nc(-c3cccc(C)c3)oc2N2CCN(c3ccccc3)CC2)cc1 | . | 6% | . | . | . | 10%
Cc1nc2ccc(NC(=O)c3ccc([N+](=O)[O-])cc3)cc2s1 | 10 | -16% | 4% | 14 | -2% | -16%
COc1cc(/C=N/N(C)c2ccccc2)ccc1O | 88* | -10% | -10% | 31* | 1% | -26%
O=C(Nc1ccc(Cl)cc1F)c1cnc2sc(N3CCOCC3)nn2c1=O | . | 1% | . | . | . | 0%
CCOc1cc(/C=N/NC(=O)c2ccc(=O)n(C)c2)ccc1O | 12 | -2% | 0% | -3 | 4% | 9%
COc1ccc(/C(N)=N/OC(=O)/C=C/c2ccccc2)cc1 | 30 | -4% | -3% | 19 | 0% | 9%
Cn1c(O)c(N=NC(=O)c2ccco2)c2ccccc21 | 145* | 2% | 1% | 44* | -22% | -10%[57.1 µM]
COc1ccccc1CNC(=O)CCCn1c(=O)c2cccn2c2ccccc21 | . | 1% | . | . | . | 8%
COc1ccc(-c2ccc(=O)n(CC(=O)Nc3ccc(N(C)C)cc3)n2)cc1 | . | -14% | . | . | . | -2%
Clc1ccc2nc(CSc3nnc(-c4c[nH]c5ccccc45)o3)cn2c1 | . | 10% | . | . | . | .
Cc1ccc(NC(=O)N(C2CCCCC2)C(C)c2cccnc2)cc1C (stereo not drawn) | 36 | -2% | 0% | 9 | 3% | -1%
Cc1nn(-c2ccc(F)cc2)c(-n2cccc2)c1C(=O)NCCCN1CCN(c2cccc(Cl)c2)CC1 | . | 1% | . | . | . | -2%
Cc1cc2c(Nc3cccc(O)c3)ncnc2s1 | 23 | -2% | -15% | 19* | 0% | -8%
Cc1snc(SCC(=O)c2ccc(Cl)cc2)c1C#N | 58* | -18% | -5% | 35* | 1% | 3%
Brc1ccc(-c2csc(N/N=C/c3ccco3)n2)cc1 | 71* | -4% | -4% | 40* | 1% | -1%
COc1cc(OC)c(Nc2cc(C)nc3ncnn23)cc1Cl | . | -1% | . | . | . | -4%
